From ChEMBL document CHEMBL3988442, “University of Dundee, Small-Polar-MMV Screening Library” (2021)
The whole screen tested about 38,000 compounds, of which about 1,200 (3.2%) showed an effect of 50% or more. The median lay at about -58%. Only a selection was taken, and strong results are over-represented in it overall.

These compounds were tested on Plasmodium falciparum (assay: Calibr Malaria Delayed Death Assay SOP). Conditions: concentration 4.99e-06 (unit not given; other assays of the set use mol/L).
Type: functional, organism-based
Parameters: scale not given: in the data most compounds retested in dose-response had high values

SMILES | Percent Effect [%]
CN1CCC(NCC(O)c2cccc(OCc3ccccc3)c2)CC1 (stereo not given) | 90.23
CN(C)C1CCCN(C(=O)NCCc2cc(F)ccc2F)C1 (stereo not given) | -83
c1cc(N2CCSCC2)ccc1CNc1cncc2nnnn12 | -124.6
CN(Cc1ccc(C#N)cc1)CC1CCS(=O)(=O)C1 (stereo not given) | -39.39
COc1cc(NC(=O)c2ccc(Cl)cc2F)c(C(=O)N(C)C)cc1OC | -107.3
CN(C)CC1COCCN1C(=O)C1(c2cccs2)CCCC1.O=CO (stereo not given) | 30.77
c1ccc2oc(CCCN3CCc4cncnc4C3)nc2c1 | -82.49
Cl.Cl.Cn1cnc2c(N3CCCC3)nc(C3CCNCC3)cc21 | -34.14
CCN1CCN(c2ccc(F)cc2C(C)NCc2cscn2)CC1 (stereo not given) | 80.23
O=C(N1CCc2ccccc2CC1)C1(O)Cc2ccccc2C1 | 56.27
CSCC(=O)NCc1cc(Br)ccc1OC(F)F | -97.53
O=C(NCC(c1cccs1)N1CCOCC1)c1ccc(F)cc1Cl (stereo not given) | -47.97
CCCn1cc(CNCC(c2ccc(C)s2)N2CCOCC2)cn1 (stereo not given) | 54.23
Cc1cnn(CCNCc2ccc(OCc3cscn3)cc2)c1 | -21.22
Cc1ccccc1CC(=O)N1C[C@@H]2COC[C@]2(CN(C)C)C1.O=C(O)C(F)(F)F | -70.43
CSCc1cc(F)ccc1CNCc1ccncc1 | -80.12
CCc1cc(C(=O)N2CC[C@@H](c3ccc4ccccc4c3)[C@H](O)C2)[nH]n1 | 17.14
CN(Cc1ccccc1)c1ncccc1CNC(=O)c1ccnn1C | -17.51
CCCn1nc2c(cc1=O)CN(Cc1nc(CCOC)no1)CC2 | 60.93
NC(=O)c1ccccc1NC(=O)CCN1CCN(CCO)CC1 | -1.535
Cl.Cl.O[C@@H]1C[C@@](CNCc2cccc(Cl)c2)(COc2cccnc2)C[C@@H]1O | 34.26
CC(C)CNC(=O)N1C[C@H]2C[C@H](C(=O)NCc3ccccc3)[C@@H](C1)O2 | -25.06

SMILES | Percent Effect [%]
CC(C)c1nccn1CC1CCCN1Cc1nc2ccccc2n1C (stereo not given) | 20.35
Cc1ccc(CN2CC[C@H]3CO[C@H](CN4CCCC4)[C@H]3C2)o1.O=C(O)C(F)(F)F.O=C(O)C(F)(F)F | 27.44
Cc1cn2c(n1)C(CNCC1=Cc3ccccc3OC1)CCC2 (stereo not given) | 78.44
NCCc1nc(N(Cc2cncs2)C2CC2)c2ccccc2n1 | -36.69
CN(CCCO)C(=O)c1cc(COc2ccc3c(c2)CCCC3)on1 | -142.4
Cc1nc(N2CCCC2)nc2c1CCN(C(=O)C(C)C)CC2 | -54.78
Cc1ncc(CNC(=O)N(CCCO)C2CCc3ccccc32)s1 (stereo not given) | -63.88
O=C1CC(c2cccnc2)c2c(sc3c2CCCC3)N1 (stereo not given) | 28.11
Fc1cccc(N2CCCC3(CN(Cc4ccco4)CCO3)C2)c1.O=C(O)C(F)(F)F.O=C(O)C(F)(F)F (stereo not given) | 40.81
COc1ccc(C(C)NC(=O)N2CCNC(=O)CC2)cc1F (stereo not given) | -89.17
O=C(O)C(F)(F)F.O=C(O)C(F)(F)F.O=C(O)C(F)(F)F.O=C(O)C(F)(F)F.c1cc(CN2C[C@@H]3OCCN(CCN4CCCC4)[C@@H]3C2)ccn1 | -114.9
Cc1cc2nc(SCC(=O)N3CCOCC3)n(CC(C)C)c(=O)c2[nH]1 | -82.87
O=S(=O)(CCNCc1cccc2c1OCCO2)N1CCOCC1 | 10.69
COc1cc(C)ccc1OCCC(=O)N1CCC(N2CC=CC2)C1 (stereo not given) | -87.08
CCCS(=O)(=O)N1CCOC2(CCCN(Cc3ccccn3)C2)C1.O=C(O)C(F)(F)F (stereo not given) | -25.77
CCn1c(SCC(=O)O)nnc1C(C)NC(=O)c1ccc(Cl)cc1 (stereo not given) | -146.1
COC[C@H](C)Nc1cc(C)c2ccc(SC)cc2n1 | 74.39
COc1cccc([C@@H]2CCN(Cc3cn(C)c4ccccc34)C[C@H]2O)c1 | 77.7
Cn1ccnc1C(=O)N[C@@H]1CN(Cc2ccc(F)cc2)[C@@H]2CCCO[C@@H]21.O=C(O)C(F)(F)F | -85.57
COCCN(CC1CC1)c1nc(CCN)nc2ccccc12 | 8.553
O=C(NCc1c[nH]c(=O)[nH]c1=O)C1CCOc2ccccc2C1 (stereo not given) | -114.6
CC(C)OCCCNC(=O)NCc1cccc(-n2ccnc2)c1 | -80.58

SMILES | Percent Effect [%]
O=C(c1cccnc1-c1ccoc1)N1C[C@H]2CC[C@@H]1C2 | 6.669
Cc1cc(C)c2[nH]c(=O)c(CN3CCC(O)(CN(C)C)C3)cc2c1 (stereo not given) | 5.101
CCc1[nH]c2c(CNc3cc(C)nc(NC)n3)cc(C)cc2c1C | 84.97
Cc1nnc(SC2CCc3ccccc3NC2=O)o1 (stereo not given) | -88.91
CN(C)C(=O)C1CCCN1CCCNC(=O)Cc1ccccc1F (stereo not given) | -2.997
Cl.NC(C(=O)N1CCSc2ccccc2C1)c1ccccc1 (stereo not given) | 59.31
COCCn1cnnc1CCNc1cc(C)nc2ccnn12 | -117.5
CNc1oc(-c2ccc(S(=O)(=O)N(C)C)o2)nc1C#N | -61.71
O=C(C1=COCCO1)N1CC(Oc2nc3c(Cl)cccc3s2)C1 | -117.3
Cc1nn(C)c(C)c1CCC(=O)N1CCc2sccc2C1 | -11.91
CCN1CCN(CC(O)c2cc(Cl)ccc2Cl)CC1 (stereo not given) | 76.72
CC(C)Nc1ncnc2c1CCN(C(=O)NCc1cccc(F)c1)CC2 | -3.86
O=C(NC1CCCN(CCCc2ccccc2)C1)c1ccncc1 (stereo not given) | -32.27
COCCCN1CCC(NC2CSCCc3ccccc32)CC1 (stereo not given) | -4.969
COc1ccc(CNCCC(=O)N2CCc3sccc3C2)cc1O | 34.01
Cc1cc(F)ccc1-n1cc(O)c(C(N)=O)n1 | -184.1
CCc1cnc(N)nc1NCCCn1nc(C)nc1C | -48.25
Cc1c(CN2CC[C@@H](N3CCC(O)CC3)[C@H](O)C2)[nH]c2ccc(F)cc12 | -24.81
COc1ccc2c(ccn2CCC(=O)N[C@H](C(=O)O)C(C)C)c1 | -46.34
Cc1ccc(C(CNCc2ccncc2)N2CCOCC2)s1 (stereo not given) | -46.8
CC(C)OCc1noc(C2CCCOC2)n1 (stereo not given) | -85.93
